TDP1 block – qHTS Assay for Inhibitors of Tyrosyl-DNA Phosphodiesterase (TDP1). Tyrosyl-DNA phosphodiesterase 1 (Homo sapiens), Q9NUW8. recombinant TDP1, AlphaScreen DNA substrate cleavage. Potency, µM (top dose mostly 130 µM), inactives show at the top dose activity change, negative = inhibition, actives largely listed as inhibitors. 350,000 tested, 0.28% active; also: potency is read from the fitted curve at half-maximal effect; % is scaled to controls: 0 for no effect and ±100 for the full control effect; nearly all actives have a fitted effect of over 40% in size
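Here, a 5' biotin and 3' phosphotyrosine-FITC DNA oligonucleotide reports Tdp1 activity: intact substrate bridges AlphaScreen beads, while cleavage leaves a 3' phosphate and drops signal. All incubations at room temperature.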
HP1b chromo inh – HTS for Inhibitors of HP1-beta Chromodomain Interactions with Methylated Histone Tails. Chromobox protein homolog 1 (Homo sapiens), P83916. AlphaScreen HP1-beta / biotin-H3K9me3 peptide binding. Potency, µM (doses to about 114 µM), without a hit: top-dose activity change, negative = inhibition, hits mostly inhibitors. 390,000 tested, 0.56% active. AID 540317, 2011; also: potency is read from the fitted curve at half-maximal effect; nearly all actives have a fitted effect of over 70% in size
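HP1-beta protein (50 nM final) preincubated 30 min at room temperature with biotinylated H3(1-18)K9me3 peptide (50 nM) in PBS pH 7.4, 0.01% Tween-20, then compound added for 30 min. AlphaScreen streptavidin donor/nickel chelate acceptor beads (10 ug/mL final), 30 min dark, luminescence read.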
JMJD2A Tudor inh – qHTS Assay for Inhibitors of JMJD2A-Tudor Domain | Lysine-specific demethylase 4A (Homo sapiens), O75164 | AlphaScreen JMJD2A-Tudor / H3K4me3 peptide binding | Potency, µM (top dose mostly 114 µM), without a hit: top-dose activity change, negative = inhibition, most hits filed as inhibitors | 390,000 tested, 4.4% active | AID 504339, 2011; also: potency is read from the fitted curve at half-maximal effect; % is scaled to controls: 0 for no effect and ±100 for the full control effect; nearly all actives have a fitted effect of over 50% in size
Six1-Eya2 blk – qHTS Assay for Inhibitors of the Six1/Eya2 Interaction; Homeobox protein SIX1 (Homo sapiens) + Protein phosphatase EYA2 (Homo sapiens), …; 360,000 tested, 0.56% active; AlphaScreen GST-Six1/His-Eya2 binding, biochemical; hits give low values; activity change, % (concentration not given with the values); in the data active = activity change below about -65%; inconclusive = mostly about -30% to -63%; also: % is scaled to controls: 0 for no effect and ±100 for the full control effect
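Compounds are tested against tagged Six1 and Eya2 proteins bridged by glutathione donor and nickel acceptor beads; after a one-hour incubation at 37 °C without light, AlphaScreen emission is recorded.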
BAZ2B block – qHTS Assay for Inhibitors of BAZ2B | Bromodomain adjacent to zinc finger domain protein 2B (Homo sapiens), Q9UIF8 | AlphaScreen BAZ2B-H3K14Ac peptide displacement | Potency, µM (highest dose often 114 µM), for inactives: at the highest dose activity change, negative = inhibition, hits mostly inhibitors | 360,000 tested, 4.4% active | AID 504333, 2011; also: potency is read from the fitted curve at half-maximal effect; % is scaled to controls: 0 for no effect and ±100 for the full control effect; nearly all actives have a fitted effect of over 60% in size
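BAZ2B 50 nM plus b-H3(5-23)K14Ac 50 nM, PBS pH 7.4/0.01% Tween-20, 30 min RT; compound added (max 110 uM), 30 min RT; streptavidin donor/Ni-chelate acceptor beads 10 ug/mL final, 20 min dark; AlphaScreen read.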
CtBP-E1A blk – qHTS Assay for Inhibitors of the CtBP/E1A Interaction; 340,000 tested, 0.49% active; CtBP / adenovirus E1A interaction (AlphaScreen); AlphaScreen GST-E1A/His-CtBP binding, 1536-well; hits give low values; activity change, % (test concentration not listed); AID 651724, 2012; in the data active = activity change below about -65%; inconclusive = mostly about -30% to -63%; also: % is scaled to controls: 0 for no effect and ±100 for the full control effect
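Steps: dispense buffer (Tris pH 8.0, NaCl 300 mM, TCEP 1 mM, BSA, Tween 20); add 5X protein mix (GST-E1A, His-CtBP, 125 nM each); pin 23 nL compound; 2 h at 37 °C, dark; add 5X beads (50 ug/mL); 1 h; read.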
Active calls of the source: *; ? = inconclusive; . = not tested or not shown; [ ] = dose if it differs, or a comment. This is a sample that favours compounds with a hit; in the whole collection about 5.3% have one here. Unless noted, calls follow the shape of the dose curve; as a rule, active = well fitted inhibition curve with a large enough effect; inconclusive = small, poorly fitted or top-dose-only effect; inactive = no such curve, though single readings can be large or run the other way.

SMILES	TDP1 block	HP1b chromo inh	JMJD2A Tudor inh	Six1-Eya2 blk	BAZ2B block	CtBP-E1A blk
Cc1ccccc1-n1nc(CO)c(C(=O)NCCc2ccccc2)n1	0.0%	31.7%	-11.3%	.	3.4%	.
COCCCN=C(c1ccco1)n1c(=S)nc(-c2ccco2)n(CCCOC)c1=S	.	22.4µM*	56.2µM*	-9.3	?	-13.8
C=CCNCCOc1cccc(Br)c1	1.2%	17.8%	-16.4%	21.9	7.7%	-4.7
COc1ccc(C(=O)c2c(C(F)(F)F)oc3c2C(=O)c2ccccc2C3=O)cc1	11.6%	?	?	?	7.94µM*	?
CC1CCN(CC(=O)N2c3ccccc3CC2C)CC1 (stereo not drawn)	6.3%	27.5%	-3.6%	0.8	-3.5%	1.8
COc1cccc(/C=N/NC(=O)C(=O)N2CCCCCC2)c1O	0.6%	42.6%	79.4µM*	-82.5*	79.4µM*	-89.4*
Oc1ccc(-c2nc3ccccc3nc2-c2ccccc2)cc1	2.0%	54.1%	-20.5%	1.0	-5.5%	11.2
COCC(=O)Nc1ccc(C(C)C)cc1	2.9%	5.4%	-18.6%	-2.0	8.6%	2.6
O=C(Nc1cccc(Cl)c1)c1ccc(NCCCN2CCOCC2)c([N+](=O)[O-])c1	9.3%	?	?	?	44.7µM*	?
COC(=O)Cc1ccc2sc(-c3ccccc3)nc2c1	-5.6%	172.9%	93.2%	27.8	74.6%	3.6
CCOc1ccc(NS(=O)(=O)c2cc3c(cc2C)N(C)CCO3)cc1	.	-13.2%	?	-9.5	-31.7%	-23.5
COc1cc2sc(-c3ccccc3OC)c(-c3ccc(OCCN4CCCCC4)cc3)c2cc1OC	11.1%	?	28.2µM*	?	.	-4.9
CCOc1ccc(C(=O)OCc2cc(=O)n3nc(C4CCCCC4)sc3n2)cc1	5.8%	1.8%	-7.7%	.	-8.4%	.
COc1ccccc1N1CCN(C(=O)c2ccc3c(c2)NC(=O)C(CSCc2ccccc2C)N3)CC1 (stereo not drawn)	3.5%	.	.	.	50.1µM*	.
O=C(NN=C1CCC(=NNC(=O)c2ccccn2)CC1)c1ccccn1	5.1%	32.7%	22.4µM*	-67.5*	7.94µM*	-75.1*
CN(C)c1ccc(/C=[N+](\[O-])C(C)(C)/C=N/O)cc1	-5.1%	20.2%	50.1µM*	0.9	-3.8%	-0.2
CC1=Nc2ccccc2/C1=C/c1c(C)[nH]c2ccccc12	.	?	56.2µM*	-21.2	.	-22.2
O=C(CCn1c(=O)c2cccn2c2cccnc21)N1CCN(c2ccccc2)CC1	5.1%	32.5%	-3.7%	.	-31.1%	.
COc1ccc(S(=O)(=O)c2c(SC)nn(Cc3ccccc3C)c2NC(C)=O)cc1	0.0%	13.9%	4.2%	.	-0.1%	.
COc1cc(OC)c(NC(=O)Cn2cnc3c(nc4n3CCCCC4)c2=O)cc1Cl	3.7%	26.5%	-1.0%	.	-1.3%	.
COC(=O)NC(/C(C(=O)OC)=C(\C)NCc1ccccc1)c1ccc(F)cc1 (stereo not drawn)	10.1%[21 µM]	.	.	.	.	.
Nc1ccc(S(=O)(=O)NNC(=O)C(=O)NNc2ccccn2)cc1	8.2%	59.3%	-31.9%	-92.6*	?	-68.5*
N#C/C(=C(\O)c1cc(Cl)sc1Cl)c1nc2ccccc2[nH]1	-6.7%	18.4%[57 µM]	-32.5%	3.2	70.8µM*	3.6
Cc1ccc(C(=O)Nc2ccc(C(=O)OCc3cc(=O)n4c5c(sc4n3)CCCC5)cc2)cc1	3.8%	38.9%	5.6%	.	-14.2%	.
CCn1nc(C)c(CCN(C)C(=O)Nc2cc(OC)c(OC)c(OC)c2)c1C	1.2%	-9.8%	-12.9%	.	-5.1%	.
SMILES	TDP1 block	HP1b chromo inh	JMJD2A Tudor inh	Six1-Eya2 blk	BAZ2B block	CtBP-E1A blk
COC(=O)[C@H](Cc1ccccc1)NC(=O)C/C=C\[C@@H](C)[C@@H](CO)OC	4.8%[21 µM]	.	.	.	.	.
O=C(O)CC(Sc1n[nH]c(=S)s1)C(=O)O (stereo not drawn)	?	-17.0%	44.7µM*	2.0	79.4µM*	4.4
COc1cc(/C=c2\sc3nc(-c4ccncc4)nn3c2=O)ccc1OC(C)=O	0.0%	.	.	.	-5.8%	.
Cc1noc(-c2ccc(NC(C)c3ccccc3)c([N+](=O)[O-])c2)n1 (stereo not drawn)	5.7%	50.9%	-6.6%	.	0.1%	.
COc1ccc(O[C@H]2C=C[C@@H](c3ccccc3)O[C@H]2CO/N=C(/C)CCC(=O)OC[C@@H]2O[C@H](C#Cc3ccccc3)C=C[C@@H]2Oc2ccc(C)cc2)cc1	5.8%[21 µM]	.	.	.	.	.
COc1ccc(C2NCCc3c2[nH]c2ccccc32)cc1COc1ccc(F)cc1 (stereo not drawn)	.	?	39.8µM*	-20.5	35.5µM*	?
CN(C)c1ccc(C(CNC(=O)c2ccc(-c3ccccc3)cc2)N2CCOCC2)cc1 (stereo not drawn)	2.0%	.	.	.	35.5µM*	.
Cc1ccc(N=N/C(=C\O)C(=O)c2ccncc2)cc1	7.6%	-29.5%	?	-20.4	44.7µM*	1.0
Cc1ccc(CNc2nc(-c3ccco3)nn2C(=O)c2ccccc2[N+](=O)[O-])cc1	5.7%	?	?	.	8.91µM*	.
COc1ccc(C(=O)N2CCN(Cc3ccccc3C(F)(F)F)CC2)cc1	.	?	25.1µM*	-2.1	?	-0.2
Cc1cc(N2CCCC2)ccc1NC(=O)CN1C(=O)NC(C)(c2ccccc2)C1=O (stereo not drawn)	12.5%	-14.0%[57 µM]	?	1.7	25.1µM*	-20.0
CC(C)(C)c1ccc(OCCNC(=S)Nc2ccccc2)cc1	0.0%	26.5%	-15.8%	-0.5	-11.3%	-5.9
CCN(CC)CCn1c(=S)[nH]c2ccccc2c1=O	-6.2%	28.9%	-17.0%	0.1	13.0%	-9.6
COc1ccc(N2CCN(c3oc(Cc4cccc5ccccc45)nc3C#N)CC2)cc1	11.5%	?	?	-8.4	3.98µM*	-5.9
COc1ccccc1CNC(=O)C/C(C)=N/NC(=O)COc1ccc(C)cc1Br	3.8%	26.6%	0.7%	1.1	0.3%	-7.9
COc1ccc(-c2cc(C(=O)O)n(Cc3ccccc3)n2)cc1	2.3%	14.2%	-17.3%	.	.	.
COc1ccc(/C=N/Nc2cc(C)nc(-n3nc(C)cc3C)n2)c(OC)c1	10.8%	-7.3%	?	-75.7*	-32.1%	-72.7*
Cc1onc(-c2c(Cl)cccc2Cl)c1NC(=O)NNc1ccccc1	3.8%	62.7%	-15.9%	-5.1	-15.0%	.

Screening data as filed in PubChem BioAssay.
